Compound activity from PubChem.
The list is not random: actives were taken first. Their share in the collection is about 14%.
HSD17B inh – inhibitors of human HSD17B10 dehydrogenase. recombinant HSD17B10, NADH fluorescence kinetic. 75,000 compounds, 7.6% hits. Potency, µM (top dose mostly 57.1 µM), for inactives: at the highest dose activity change, negative = inhibition, usual class: inhibitors. Q99714;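 further: the protocol describes HADH2 (HSD17B10) and not the HSD17B4 of the title; potency means the concentration at half of the fitted maximal effect; on the % scale 0 is the no-effect control and ±100 the full control effect; nearly all actives have a fitted effect of over 70% in size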
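Enzyme plus compound, 15 min room temperature; substrate mix added (NAD+ 1 mM, beta-hydroxybutyryl-CoA 90 uM final); plates read kinetically for NADH fluorescence. HADH2 was His-tagged, E. coli-derived, 20 nM.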
HADH2 inhib – HADH2 (human) dehydrogenase inhibition | 73,000 compounds, 3.4% hits | AID 886 | Potency, µM (doses to about 57.1 µM), without a hit: top-dose activity change, negative = inhibition, most hits filed as inhibitors | recombinant HADH2, NADH fluorescence, beta-hydroxybutyryl-CoA; further: potency means the concentration at half of the fitted maximal effect; on the % scale 0 is the no-effect control and ±100 the full control effect; nearly all actives have a fitted effect of over 60% in size
Target sequence (Q99714 whole entry, looked up, one chain of several): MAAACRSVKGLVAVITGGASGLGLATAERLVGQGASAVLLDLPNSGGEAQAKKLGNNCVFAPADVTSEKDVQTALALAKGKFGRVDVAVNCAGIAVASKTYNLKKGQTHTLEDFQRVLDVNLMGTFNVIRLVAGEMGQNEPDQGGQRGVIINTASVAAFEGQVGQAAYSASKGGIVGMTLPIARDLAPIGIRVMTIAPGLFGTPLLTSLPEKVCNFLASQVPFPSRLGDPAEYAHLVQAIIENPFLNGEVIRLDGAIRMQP
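Read-out: 360 nm excitation, 450 nm emission, kinetic over 4 min. Conditions: His-tagged human HADH2 20 nM, pH 9.0 Tris with Tween-20, 1 mM NAD+, 90 uM beta-hydroxybutyryl-CoA.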
AID923 – qHTS Assay for Allosteric/Competitive Inhibitors of Caspase-1: Spectroscopic Profiling in AFC Spectral Region; compound fluorescence, AFC spectral region (405/520 nm); Potency, µM (titrated, usually from 57.5 µM), for the others: top-dose fluorescence increase, most hits filed as activators; 75,000 compounds, 1.1% hits; further: potency means the concentration at half of the fitted maximal effect; 0% is about no effect
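Compound autofluorescence profiled at 405 nm ex/520 nm em during kinetic caspase 1 run (50 nM enzyme, 5 uM Ac-WEHD-AFC, HEPES pH 7.5, 10 mM DTT). Titration up to 57 uM; baseline from regression intercept, normalized to AFC standard curve.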
4-MU autofl – compound fluoresces in the 4-MU spectral region | AID 589 | compound autofluorescence, 340/450 nm, 4-MU equivalents; hits give high values | max dye-equivalent concentration, M | 59,000 compounds, 11% hits; in the data active means max dye-equivalent concentration above about 10 nM; inconclusive means mostly about 1.1 nM to 9.6 nM
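Intrinsic fluorescence at 340/450 nm (ex/em) was read after 15 min at room temperature in pH 8.0, 100 mM Tris. Each compound concentration expressed as 4-MU-equivalent concentration from a six-point 4-MU standard series on each plate.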
CRE Fsk mod – CRE-bla signaling modulation under forskolin stimulation | CHO CRE-bla reporter (cAMP response element driving beta-lactamase), forskolin EC10, beta-lactamase ratio | Potency, µM (top dose mostly 38.2 µM), inactives show at the top dose activity change, negative = inhibition, most hits filed as activators | 71,000 compounds, 2.5% hits | AID 662; active means well fitted activation curve with a large enough effect in the signal ratio, with a control signal flat, not every such curve was filed as active; inconclusive means small, poorly fitted or top-dose-only effect, or effect the other way, or a change in a side signal; the % refers to the signal ratio; further: potency means the concentration at half of the fitted maximal effect; % of control where 0% means no effect
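AC50 values, positive or negative, reflect shifts in EC10 NKH 477-induced CRE-bla reporter activity in CHO cells. Incubation lasted 3 h at 37 °C before CCF4 substrate (2 h, room temperature) and ratiometric 460/530 nm reading.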
A350 autofl – compounds fluorescent in Alexa 350 spectral region; Compound autofluorescence, 340/450 nm, Alexa 350 dye-equivalents; hits give high values; max dye-equivalent concentration, M; 59,000 compounds, 11% hits; AID 590; in the data active means max dye-equivalent concentration above about 10 nM; inconclusive means mostly about 1.1 nM to 9.6 nM
* hit, by the source's call; i = inactive; ? = inconclusive; . = no result shown; [ ] = dose if it differs, or a comment. Unless noted, the call rests on the fitted dose curve; in most records, active means well fitted curve in the direction sought with a large enough effect; inconclusive means small, poorly fitted or top-dose-only effect, or another doubt; inactive means no such curve, though single readings can be large; an effect the other way counts as inactive or inconclusive.

SMILES | HSD17B inh | HADH2 inhib | AID923 | 4-MU autofl | CRE Fsk mod | A350 autofl
COc1c(N2CCNC(C)C2)c(F)cc2c(=O)c(C(=O)O)cn(C3CC3)c12 (stereo not given) | 31.6µM* | 25.6% | 1.7% | 6.77e-08M* | 2.0% | 8.84e-08M*
CCOc1ccc2c(c1)n([O-])c1c([n+]2=O)CCCC1 | . | . | . | 5.99e-08M* | . | 6.94e-08M*
COc1cccc(-c2nc(NC3CCNCC3)c3ccccc3n2)c1 | ? | 10.0% | 1.7% | i | ? | i
CSc1nsc(SCC(=O)Nc2ccccn2)n1 | 2.6% | -18.1% | -0.6% | 2.14e-08M* | -1.4% | 2.4e-08M*
C=C(C)Cn1c(SCC)nc2ccccc2c1=O | 2.1% | 5.7% | 2.0% | i | ? | i
CC(=O)c1ccc(OC2C=CC(C#Cc3ccc(Br)cc3)OC2CO)cc1 (stereo not given) | -9.0%[11.4 µM] | -5.3%[11.4 µM] | -1.2%[11.5 µM] | . | . | .
C[C@@H](c1ccccc1)N1C(=O)[C@@H]2[C@H]3C(=CC[C@H]2C1=O)C(=O)[C@H]1O[C@H]1[C@H]3O | -9.4%[11.4 µM] | -17.2%[11.4 µM] | 6.2%[11.5 µM] | . | . | .
O=S(=O)(Nc1nc2ccccc2nc1NCC1CCCO1)c1cccs1 (stereo not given) | -5.0% | -7.7% | 2.8% | 4.44e-08M* | 22.5% | 5.8e-08M*
COc1ccc(-c2c(C(F)(F)F)oc3c(CN4CCN(C)CC4)c(O)ccc3c2=O)cc1 | -0.6% | -3.5% | 3.8% | ? | -4.4% | 1.06e-08M*
N#CCSc1nc2ccc(N3CCCCC3)cc2c(=O)n1Cc1ccccc1 | 20µM* | 15.8µM* | 9.9% | ? | ? | ?
COc1ccccc1CC(=N)N1C[C@@H]2C(=O)CCC(c3ccccc3)(c3ccccc3)[C@@H]2C1 | -0.9% | 29.8% | -1.6% | . | -18.0% | .
CCCc1[nH]nc2c1C(c1ccc(OC)c(CSC3=NCCS3)c1)C(C#N)=C(N)O2 (stereo not given) | -18.2% | -14.4% | 0.4% | 1.15e-07M* | ? | 1.14e-07M*
Cc1ccccc1-c1cc(Nc2ccc(F)cc2)ncn1 | -11.0% | 3.9% | -1.1% | i | ? | i
Cc1ccccc1NC(=O)c1ccccc1O | 25.1µM* | ? | 0.8% | 1.37e-08M* | 1.0% | 1.37e-08M*
CCOC(=O)c1cnc2c(C(F)(F)F)cccc2c1N1CCOCC1 | 20µM* | ? | 2.4% | i | -1.4% | i
CCOc1nc(-c2ccc(OC)cc2)ccc1-c1noc(-c2ccncc2)n1 | -11.0% | 108.9% | 3.4% | 1.07e-08M* | ? | 1.44e-08M*
O=C(O)Cn1c(=O)oc2cc(S(=O)(=O)N3CCOCC3)ccc21 | 5.1% | 5.8% | 0.9% | . | -3.0% | .
c1c2c(cc3sc(N4CCCCC4)nc13)OCO2 | 31.6µM* | ? | 0.4% | i | ? | i
CCN1C(=O)[C@H]2[C@H]3[C@H](O)[C@H](O)C/C(=N/OCc4ccccc4)[C@H]3CC[C@@H]2C1=O | -0.3%[11.4 µM] | -3.1%[11.4 µM] | -1.2%[11.5 µM] | . | . | .
COC(C(C)/C=C/CC(=O)OCCCc1ccccc1)C1CCCCC1 (stereo not given) | 3.5%[11.4 µM] | 2.5%[11.4 µM] | -1.6%[11.5 µM] | . | . | .
Cc1ccc(N2C(N)=C(C#N)C(c3cccnc3)C3=C2CC(C)(C)CC3=O)cc1 (stereo not given) | -6.6% | -15.0% | 1.6% | 2.23e-08M* | ? | 2.04e-08M*
Cc1cc2oc3c(c(=O)c2cc1C)C(c1cccc(Br)c1)N(Cc1ccco1)C3=O (stereo not given) | -4.9% | 6.9% | 1.4% | i | -4.0% | i
CN(C)Cc1ccccc1-c1cc(N(C)C)ncn1 | -2.9% | -13.3% | -1.4% | i | 3.3% | i
O=C1CC(c2ccc(F)cc2)Cc2nc(N3CCc4ccccc43)ncc21 (stereo not given) | ? | ? | 8.0% | 5.59e-07M* | ? | 6.08e-07M*
CSc1nnc(-c2ccc(S(=O)(=O)N3CCOCC3)cc2)n1CC1CCCO1 (stereo not given) | 25.1µM* | -19.0% | 0.8% | i | 4.1% | i
Cc1cccc(NC(=O)c2cc(N3CCOCC3)nc3ccccc23)c1 | . | . | . | 9.26e-08M* | . | 1.1e-07M*
